Inconclusive results are not listed. The source made the active and inactive calls. The call rests on the fitted dose curve; in most records, active means well fitted inhibition curve with a large enough effect; inconclusive means small, poorly fitted or top-dose-only effect, or effect the other way; inactive means flat fitted curve, though single readings scatter.
test: qHTS for Inhibitors of Plasmodium falciparum (CP250) proliferation (AID 504320); details: P. falciparum CP250 in erythrocytes, SYBR Green DNA, 72 h; series mostly up to 6.7 µM; activity change, negative = inhibition: at the top concentration
Excerpt: Plasmodium falciparum is a virulent malarial parasite that kills 1-2 million people worldwide each year. Malaria not only inflicts tremendous suffering and morbidity on the human population, but has dramatically influenced the course of civilization with profound sociological and economic implications (Shah, S. 2010). Transmitted by mosquitoes, the sporozoite form of the parasite enters the blood stream to infect hepatocytes, where they become merozoites that infect red blood cells (erythrocytes). Within erythrocytes, merozoites begin a […] cycle of growth and division, after which the parasite is released to infect new red blood cells. Gametocytes, which form within erythrocytes as well, circulate in the bloodstream and are ingested by the mosquito, thereby completing the life cycle (see CDC website). To profile malarial lines for differential chemical responses and to identify inhibitors of malarial growth, an assay that measures P. falciparum growth and replication within erythrocytes was employed. This assay uses a DNA binding fluorescent dye (SYBR Green) to detect parasite DNA following cell lysis. Because mature erythrocytes lack DNA, only Plasmodium-derived DNA is detected. The P. falciparum line cp250, derived from a malarial isolate from Cambodia, (Mu, J., et al. 2010) was added to the panel of lines, Dd2, HB3, 7G8 and GB4 in this study. Laboratory of Assay Development and Screening Technology [ADST] and NIH Chemical Genomics Center [NCGC] Boston University, Chemistry Department, Center for Chemical Methodology and Library Development [CMLD-BU] NIH National Institute of Allergy and Infectious Diseases [NIAID]
ADST Assay Protocol Summary: The 1536-well SYBR Green viability assay was based on the method of Bennett et al (2004) and described previously in 1536-well format (Yuan J., et al. 2009). For screening 3 ul culture medium was dispensed into 1536 well black clear bottom plates (Aurora Biotechnologies) using a Multidrop Combi (Thermo Fisher Scientific Inc.), 23 nL compounds in DMSO were added by a pin transfer (Cleveland, P.H. and Koutz, P.J, 2005) using a pin tool-based delivery system (Kalypsys), and 5 ul of erythrocytes infected with P. falciparum one of five lines (cp250, Dd2, HB3, 7G8 or GB4, 0.3% parasitemia, 2.5% hematocrit final concentration) were added. The plates were incubated at 37C in a humidified incubator in 5% CO2 for 72 h, and 2 ul lysis buffer (20 mM Tris HCl, 10 mM EDTA, 0.16% saponin, 1.6% triton X, 10X SYBR Green I (supplied as 10,000X final concentration by Invitrogen) was added to each well. The plates were mixed for 25 sec with gentle shaking and incubated overnight at room temperature in the dark. The following morning, fluorescence intensity at 485(14) nm excitation and 535(25) nm emission wavelengths was measured on an EnVision (Perkin Elmer) plate reader. Plate reads were normalized relative to the control inhibitor (0.29 uM artemisinin) and vehicle (DMSO) wells present on each plate and then corrected by an algorithm using vehicle-only control plates at the beginning and end of the compound plate stack. References Shah, S. (2010). The Fever: how malaria has ruled humankind for 500,000 years. New York, Sarah Crichton Books. CDC web site, http://www.cdc.gov/malaria/about/biology/index.html Mu, J., Myers, R.A., Jiang, H., Liu, S., Ricklefs, S., Waisberg, M., Chotivanich, K., Wilairatana, P., Krudsood, S., White, N.J., et Plasmodium falciparum genome-wide scans for positive selection, recombination hot spots and resistance to antimalarial drugs Nature Genetics 2010, 42, pp 268-271 Bennett TN, Paguio, M., Gligorijevic, B., Seudieu, C., Kosar, A. D., Davidson, E., and Roepe, P. D. Novel, rapid, and inexpensive cell-based quantification of antimalarial drug efficacy Antimicrobial Agents Chemother. 2004, 48(5): pp 1807-10 Yuan J, Johnson RL, Huang RL, Wichterman J, Jiang HY, Hayton K, Fidock DA, Wellems TE, Inglese J, Austin CP, Su XZ. […]

Activity change, negative = inhibition, inactive:
CC#CCN1c2ccccc2[C@]23C[C@@H](C(=O)OC)N(C(=O)c4ccc(Br)cc4)C2=NC(C(=O)OC)=C(C(=O)OC)[C@H]13 5.11%, COC(=O)N1C(C)=Cc2ccccc2C1C/C(C)=C/C(C)=O (stereo not given) -0.586%, CCCCc1nc2c(c3c1C[C@H](C)OC3)CN(S(=O)(=O)c1ccc(Cl)c3nonc13)CC2 -5.58%, COC(=O)C1=C(C(=O)OC)[C@@H]2Nc3ccccc3[C@@]23C[C@@H](C(=O)OC)N(S(=O)(=O)c2cccs2)C3=N1 0.102%, COC(=O)CCCC1=CC2=C(c3ccccc3)C(=O)C(C)(OC(=O)C3CCCC3)C(=O)C2=CN1C1CCCC1 (stereo not given) -1.04%, COC(=O)CCC(=O)OC1(C)C(=O)C2=CN(Cc3ccc(OC)cc3)C(c3ccc(OC)cc3)=CC2=C(Br)C1=O (stereo not given) -2.1%, COC(=O)CCCC1=CC2=CC(=O)C(C)(OC(=O)c3cccs3)C(=O)C2=CN1CC1CC1 (stereo not given) -2.36%, COC(=O)[C@@H]1[C@@H](C)N(CCc2cc(OC)c(OC)c(OC)c2)C(=O)N[C@H]1c1ccccc1 4.5%, COc1ccc(-c2nc3c(c4c2C[C@H](c2ccccc2)OC4)CN(S(=O)(=O)c2ccc(C#N)cc2)CC3)c(C)c1 1.69%, CC(C)(C)N1C(=O)[C@@H]2[C@H]3[C@H](O)[C@H](O)CC(=NOCc4ccccc4)[C@H]3CC[C@H]2C1=O 1.4%, COc1ccc(CN2C=C3C(=O)C(C)(OC(=O)CCc4ccccc4)C(=O)C=C3C=C2c2ccc(C#N)cc2)cc1 (stereo not given) -0.685%, C=CCN1C=C2C(=O)C(C)(OC(=O)CC)C(=O)C=C2C=C1CCCC (stereo not given) 0.157%, COC(=O)C1=C(C)N(CCc2cc(OC)c(OC)c(OC)c2)C(=O)N[C@H]1c1ccccc1 4.24%, COC(=O)C1=C(C(=O)OC)[C@@H]2N(C)c3ccc(OC)cc3[C@@]23C[C@@H](C(=O)OC)N(S(=O)(=O)c2ccc4c(c2)OCCN4C)C3=N1 -2.91%, CCCCC1=CC2=C(c3ccco3)C(=O)C(C)(OC(=O)c3ccc(OC)cc3)C(=O)C2=CN1CCOC (stereo not given) -1.64%, CC(C)CON=C1C[C@@H](O)[C@@H](O)[C@@H]2[C@H]3C(=O)N(C4CCCCC4)C(=O)[C@@H]3CC[C@H]12 -9.49%, CCCCC1=CC2=CC(=O)C(C)(OC(=O)CC)C(=O)C2=CN1CCc1ccc(Br)cc1 (stereo not given) 0.231%, COC(=O)[C@H]1[C@@H](C)N(Cc2ccccc2)C(=O)N[C@H]1c1ccccc1 1.06%, Cc1cc2c(c(=O)n1-c1ccccc1)[C@H]1O[C@](c3ccsc3)(Cc3cc(C#N)ccc31)O2 -10.8%, COC(=O)C1=C(C(=O)OC)[C@@H]2N(Cc3ccccc3)c3ccccc3[C@@]23C[C@@H](C(=O)OC)N(C(=O)COCc2ccccc2)C3=N1 -1.11%, COC(=O)CCC(=O)OC1(C)C(=O)C2=CN(c3ccccc3)C(c3ccc(OC)cc3)=CC2=C(Br)C1=O (stereo not given) -0.545%, COC(=O)C(C(=O)OC)[C@@H]1c2ccccc2[C@H]2C(=C[C@@H](C)[C@H]3C(=O)N(c4ccccc4)C(=O)[C@H]32)N1C(=O)OC -1.88%, COC(=O)CCCC1=CC2=C(c3ccccc3)C(=O)C(C)(OC(=O)C3CCCC3)C(=O)C2=CN1CC(C)C (stereo not given) 6.12%, C=CCN1c2ccccc2[C@]23C[C@@H](C(=O)OC)N(S(=O)(=O)c4cccs4)C2=NC(C(=O)OC)=C(C(=O)OC)[C@H]13 5.77%, CCOC(=O)CN1C(=O)N[C@@H](CCc2ccccc2)C(C(=O)OC)=C1C 1.26%, C=C(C(C)=O)C(O)c1cccs1 (stereo not given) 3.97%, CCCCCCCc1cc2ccccc2c2c(C(=O)OC)c(-c3ccccc3)c(C(=O)OC)n12 -2.81%, COC(=O)CCC(=O)OC1(C)C(=O)C=C2C=C(C3CC3)N(CCN3CCOCC3)C=C2C1=O (stereo not given) 0.86%, C=C(C)C(=O)c1ccc2c(c1)OCO2 3.25%, CC1(C)O[C@@H]2[C@@H](O1)C(c1ccccc1)(c1ccccc1)OP(=O)(O)OC2(c1ccccc1)c1ccccc1 0.149%, COC(=O)C1=C(C(=O)OC)[C@@H]2N(C)c3ccccc3[C@@]23C[C@@H](C(=O)OC)N(S(=O)(=O)c2ccc(OC)cc2)C3=N1 -2.46%, CC#CCN1c2ccccc2[C@]23C[C@@H](C(=O)OC)N(C(=O)CC(C)C)C2=NC(C(=O)OC)=C(C(=O)OC)[C@H]13 -2.69%, COC(=O)C1=C(C(=O)OC)[C@@H]2N(C)c3ccccc3[C@@]23C[C@@H](C(=O)OC)N(S(=O)(=O)c2ccc4c(c2)OCCN4C)C3=N1 -16.9%, COc1ccc([C@]23Cc4cc(OC)c(OC)cc4[C@H](O2)c2c(c4ccccc4oc2=O)O3)cc1 -3.67%, COC(=O)C1=C(C(=O)OC)[C@@H]2N(C)c3ccc(OC)cc3[C@@]23C[C@@H](C(=O)OC)N(S(=O)(=O)c2cccs2)C3=N1 -1.42%, C#CCCOC(=O)N1C2=NC(C(=O)OC)=C(C(=O)OC)[C@@H]3N(C)c4ccc(OC)cc4[C@]23C[C@H]1C(=O)OC -5.5%, CCOC(=O)CN1C(=O)N(CC)C(C)=C(C(=O)OC)[C@@H]1c1ccccc1 -3.46%, CCCCc1nc2c(c3c1C[C@H](C)OC3)CN(C(=O)Cc1cccc(OC)c1)CC2 1.1%, C=CCN1C=C2C(=O)C(C)(OC(=O)CCc3ccccc3)C(=O)C=C2C=C1c1ccc(C#N)cc1 (stereo not given) 3.57%

Potency, inactive:
COC(=O)C1=C(C(=O)OC)[C@@H]2Nc3ccccc3[C@@]23C[C@@H](C(=O)OC)N=C3N1

— PubChem BioAssay (NCATS)
